Results published in PubChem BioAssay (NCATS).
Inconclusive results are not listed. Values without a mark were called inactive. The source made the active and inactive calls. The call rests on the fitted dose curve; in most records, active means well fitted cell-killing curve with a large enough effect; inconclusive means small, poorly fitted or top-dose-only effect, or effect the other way; inactive means no such curve, though single readings can be large or run the other way.

Legend:
[1] = Quantitative High-Throughput drug screen in 47 multiple myeloma cell lines against the NCATS MIPE library collection: KMS28PE_JCRB cell viability assay (AID 1918983); further: nearly all actives have a fitted effect of over 35% in size
Method in brief: (§1)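 ATP-based CellTiter-Glo luminescence after 48 h drug exposure (37 °C, 5% CO2) of 500 myeloma cells per well. DMSO-only wells set 100% viability, media-only wells 0%; MIPE 4.0 library added by pin tool.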

[2] = Quantitative High-Throughput drug screen in 47 multiple myeloma cell lines against the NCATS MIPE library collection: L363_DSMZ cell viability assay (AID 1918984); further: nearly all actives have a fitted effect of over 40% in size
Method in brief: as §1

[3] = Quantitative High-Throughput drug screen in 47 multiple myeloma cell lines against the NCATS MIPE library collection: KMS34_JCRB cell viability assay (AID 1918985); further: nearly all actives have a fitted effect of over 40% in size
Method in brief: as §1

[4] = Quantitative High-Throughput drug screen in 47 multiple myeloma cell lines against the NCATS MIPE library collection: OCIMY7_PLB cell viability assay (AID 1918987); conditions: OCI-MY7 myeloma viability, CellTiter-Glo ATP, 48 h; viability (% of DMSO): at 45.8 µM (top of the series); further: nearly all actives have a fitted effect of over 65% in size
Method in brief: as §1

[5] = Quantitative High-Throughput drug screen in 47 multiple myeloma cell lines against the NCATS MIPE library collection: OCIMY5_PLB cell viability assay (AID 1918988); further: nearly all actives have a fitted effect of over 65% in size
Method in brief: as §1

[6] = Quantitative High-Throughput drug screen in 47 multiple myeloma cell lines against the NCATS MIPE library collection: OPM1_PLB cell viability assay (AID 1918989); further: nearly all actives have a fitted effect of over 40% in size
Method in brief: as §1

[7] = Quantitative High-Throughput drug screen in 47 multiple myeloma cell lines against the NCATS MIPE library collection: SKMM1_PLB cell viability assay (AID 1919863); conditions: SKMM1 myeloma viability, CellTiter-Glo ATP, 48 h; viability: active compounds read low; further: nearly all actives have a fitted effect of over 35% in size
Method in brief: as §1

[8] = Quantitative High-Throughput drug screen in 47 multiple myeloma cell lines against the NCATS MIPE library collection: U266_ATCC cell viability assay (AID 1919864); further: nearly all actives have a fitted effect of over 35% in size
Method in brief: as §1

[9] = Quantitative High-Throughput drug screen in 47 multiple myeloma cell lines against the NCATS MIPE library collection: XG6_PLB cell viability assay (AID 1919865); further: nearly all actives have a fitted effect of over 40% in size
Method in brief: as §1

[10] = Quantitative High-Throughput drug screen in 47 multiple myeloma cell lines against the NCATS MIPE library collection: XG1_PLB cell viability assay (AID 1919866); further: nearly all actives have a fitted effect of over 35% in size
Method in brief: as §1

[11] = Quantitative High-Throughput drug screen in 47 multiple myeloma cell lines against the NCATS MIPE library collection: VP6_DJ cell viability assay (AID 1919867); further: nearly all actives have a fitted effect of over 40% in size
Method in brief: as §1

[12] = Quantitative High-Throughput drug screen in 47 multiple myeloma cell lines against the NCATS MIPE library collection: UTMC2_PLB cell viability assay (AID 1919868); conditions: CellTiter-Glo ATP luminescence, 48 h; viability (% of DMSO control): at 45.8 µM (top of the series); further: nearly all actives have a fitted effect of over 55% in size
Method in brief: as §1

[13] = Quantitative High-Throughput drug screen in 47 multiple myeloma cell lines against the NCATS MIPE library collection: PE2_PLB cell viability assay (AID 1919869); further: nearly all actives have a fitted effect of over 35% in size
Method in brief: as §1

[14] = Quantitative High-Throughput drug screen in 47 multiple myeloma cell lines against the NCATS MIPE library collection: PCM6_Riken cell viability assay (AID 1919870); further: nearly all actives have a fitted effect of over 30% in size
Method in brief: as §1

[15] = Quantitative High-Throughput drug screen in 47 multiple myeloma cell lines against the NCATS MIPE library collection: RPMI8226_ATCC cell viability assay (AID 1919871); further: nearly all actives have a fitted effect of over 30% in size
Method in brief: as §1

[16] = Quantitative High-Throughput drug screen in 47 multiple myeloma cell lines against the NCATS MIPE library collection: OPM2_DSMZ cell viability assay (AID 1919872); further: nearly all actives have a fitted effect of over 30% in size
Method in brief: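 Approved and investigational drugs from MIPE 4.0 were added by pin tool to 500 cells per well. After 48 hours at 37C, ATP-based CellTiter-Glo luminescence indicated remaining viability.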

[17] = Quantitative High-Throughput drug screen in 47 multiple myeloma cell lines against the NCATS MIPE library collection: KMS11_JCRBsus cell viability assay (AID 1919873); further: nearly all actives have a fitted effect of over 50% in size
Method in brief: as §1

[18] = Quantitative High-Throughput drug screen in 47 multiple myeloma cell lines against the NCATS MIPE library collection: KMS28BM_JCRB cell viability assay (AID 1919874); further: nearly all actives have a fitted effect of over 35% in size
Method in brief: as §1

[19] = Quantitative High-Throughput drug screen in 47 multiple myeloma cell lines against the NCATS MIPE library collection: LP1_DSMZ cell viability assay (AID 1918982); further: nearly all actives have a fitted effect of over 35% in size
Method in brief: as §1
Potency means the concentration at half of the fitted maximal effect.

In the case of `Cc1ncc(-c2ccnc(Nc3ccc(S(C)(=O)=O)cc3)n2)n1C(C)C`, the Potency [1] is reported as 5.26 µM (active), the Potency [2] is reported as 1.66 µM (active) and the Potency [3] is reported as 1.87 µM (active). The Potency [4] was 833 nM (active), the Potency [5] was 3.32 µM (active) and the Potency [6] was 2.35 µM (active). For the same compound, the Potency [7] was 5.26 µM (active), the Potency [8] was 3.32 µM (active) and the Potency [9] was 1.87 µM (active). The Potency [10] was 1.48 µM (active), the Potency [11] was 1.87 µM (active) and the Potency [12] was 3.32 µM (active). The Potency [13] was 2.35 µM (active), the Potency [14] was 743 nM (active) and the Potency [15] was 5.9 µM (active). For the same compound, the Potency [16] was 3.72 µM (active), the Potency [17] was 2.09 µM (active) and the Potency [18] was 4.69 µM (active).

In the case of `COc1cc([C@@H]2c3cc4c(cc3[C@H](O)[C@H]3COC(=O)[C@@H]23)OCO4)cc(OC)c1OC`, the Potency [1] is reported as 0.148 µM (active), the Potency [2] is reported as 0.0662 µM (active) and the Potency [3] is reported as 0.0833 µM (active). The Potency [4] was 46.9 nM (active), the Potency [5] was 0.0296 µM (active) and the Potency [6] was 0.187 µM (active). The Potency [7] was 0.059 µM (active), the Potency [9] was 0.0833 µM (active) and the Potency [10] was 0.0469 µM (active). The Potency [11] was 0.296 µM (active), the Potency [12] was 0.209 µM (active) and the Potency [13] was 0.148 µM (active). For the same compound, the Potency [14] was 332 nM (active), the Potency [15] was 0.469 µM (active) and the Potency [16] was 0.148 µM (active). For the same compound, the Potency [18] was 0.0418 µM (active).

For `CC(C)(O)CC[C@@H](O)[C@](C)(O)[C@H]1CC[C@@]2(O)C3=CC(=O)[C@@H]4C[C@@H](O)[C@@H](O)C[C@]4(C)[C@@H]3CC[C@]12C`, the Potency [19] was “inactive”, the Potency [3] was “inactive” and the Potency [5] was “inactive”. For the same compound, the Potency [6] was “inactive”, the Potency [10] was “inactive” and the Potency [13] was “inactive”. The Potency [14] was “inactive”, the Potency [15] was “inactive” and the Potency [16] was “inactive”.

For `Oc1ccc([C@@H]2Oc3ccc(O)cc3[C@@H]3CCC[C@@H]32)cc1`, the Potency [1] was 23.5 µM (active), the Potency [2] was “inactive” and the Potency [3] was 23.5 µM (active). For the same compound, the Potency [4] was 1180 nM (active), the Potency [5] was 14.8 µM (active) and the Potency [6] was 16.6 µM (active). For the same compound, the Potency [7] was 10.5 µM (active), the Potency [16] was 33.2 µM (active) and the Potency [17] was 7.43 µM (active). For the same compound, the Potency [18] was 14.8 µM (active).

With `COc1ccc([C@@H]2CNC(=O)C2)cc1OC1CCCC1` the Potency [19] was “inactive”, the Potency [6] was 8.33 µM (active) and the Potency [8] was 1.18 µM (active). For the same compound, the Potency [9] was 1.32 µM (active), the Potency [10] was 2.64 µM (active) and the Potency [11] was 2.35 µM (active). For the same compound, the Potency [12] was 6.62 µM (active), the Potency [15] was “inactive” and the Potency [16] was “inactive”. The Potency [17] was “inactive” and the Potency [18] was “inactive”.

With `C[C@@H](Oc1ccc2[nH]nc(C=Cc3cnn(CCO)c3)c2c1)c1c(Cl)cncc1Cl` the Potency [19] was 20.9 µM (active), the Potency [3] was 0.209 µM (active) and the Potency [4] was 148 nM (active). The Potency [5] was 6.62 µM (active), the Potency [7] was 26.4 µM (active) and the Potency [9] was 0.662 µM (active). For the same compound, the Potency [10] was 0.0935 µM (active), the Potency [11] was 1.32 µM (active) and the Potency [14] was 4180 nM (active). For the same compound, the Potency [15] was 1.32 µM (active), the Potency [16] was 0.296 µM (active) and the Potency [17] was 0.148 µM (active). The Potency [18] was 1.18 µM (active).

With `COc1cc(C[C@@H](CO)[C@H](CO)Cc2ccc(O)c(OC)c2)ccc1O` the Potency [1] was “inactive”, the Potency [2] was 5.9 µM (active) and the Potency [3] was “inactive”. For the same compound, the Potency [4] was 1050 nM (active), the Potency [5] was 0.332 µM (active) and the Potency [6] was 0.935 µM (active). The viability [7] was 127%, the Potency [9] was 0.209 µM (active) and the Potency [10] was 0.418 µM (active). The Potency [11] was 0.372 µM (active), the Potency [12] was 1.32 µM (active) and the Potency [13] was 2.35 µM (active). For the same compound, the Potency [14] was 132 nM (active), the Potency [16] was “inactive” and the Potency [17] was “inactive”. The Potency [18] was “inactive”.

In the case of `c1cc(N[C@@H]2CCNC2)nc(-c2cnc3ccc(-c4cn[nH]c4)cn23)c1`, the Potency [1] is reported as 16.6 µM (active), the Potency [2] is reported as 7.43 µM (active) and the Potency [4] is reported as 7430 nM (active). For the same compound, the Potency [5] was 13.2 µM (active), the Potency [6] was 16.6 µM (active) and the Potency [7] was 26.4 µM (active). The Potency [9] was 2.64 µM (active), the Potency [10] was 5.26 µM (active) and the Potency [11] was 14.8 µM (active). The Potency [12] was 4.69 µM (active), the Potency [13] was 2.35 µM (active) and the Potency [14] was 5900 nM (active). The Potency [15] was “inactive” and the Potency [18] was 23.5 µM (active).

With `CC(=O)O[C@H]1C[C@@H]2CC[C@H]3[C@H]4C[C@H]([N+]5(C)CCCCC5)[C@@H](OC(C)=O)[C@@]4(C)CC[C@@H]3[C@@]2(C)C[C@H]1N1CCCCC1` the Potency [1] was 0.332 µM (active), the Potency [2] was “inactive” and the Potency [4] was “inactive”. The Potency [6] was “inactive”, the viability [7] was 143% and the Potency [8] was “inactive”. The Potency [9] was “inactive”, the Potency [11] was “inactive” and the Potency [12] was “inactive”. For the same compound, the Potency [13] was “inactive”, the Potency [14] was “inactive” and the Potency [15] was “inactive”. For the same compound, the Potency [17] was “inactive” and the Potency [18] was “inactive”.

For `CCN(CC)CCCCNc1ncc2c(n1)N(C)C(=O)N(c1c(Cl)c(OC)cc(OC)c1Cl)C2`, the Potency [1] was 10.5 µM (active), the Potency [2] was “inactive” and the Potency [5] was 14.8 µM (active). The Potency [6] was 0.833 µM (active), the Potency [7] was 14.8 µM (active) and the Potency [8] was 18.7 µM (active). The Potency [9] was 23.5 µM (active), the Potency [10] was 13.2 µM (active) and the Potency [11] was 18.7 µM (active). For the same compound, the Potency [12] was “inactive”, the Potency [14] was 16600 nM (active) and the Potency [15] was 14.8 µM (active). The Potency [17] was 20.9 µM (active) and the Potency [18] was 11.8 µM (active).
